Test results published in PubChem BioAssay AID1159580 (chemical genetic matrix, 2015).
Out of some 5,500 compounds screened, about 2,000 (36%) were called active. Not shown: some 18% with an inconclusive outcome. Cut-off read from the data, not from the text of the source: active = normalized growth mostly below about 0.91 (no sharp cut-off); inconclusive = no clear call, values can overlap the other calls; inactive = mostly above about 0.92. The list shows a part of the results.

Test: chemical genetic growth profiling, strain panel (AID 1159580);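 note: tested at 20 µM; growth read once vehicle control cultures reached saturation at 30 °C; 1 = growth at the plate median or of vehicle wells; lower values mean less growth of the strain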
Conditions: S. cerevisiae deletion strains, growth OD
[1] = locus YHR030C, strain SLT2, stronger effect = lower value
[2] = locus YHR079C, strain IRE1, stronger effect = lower value
[3] = locus YJL095W, strain BCK1, stronger effect = lower value
[4] = locus YJR066W, strain TOR1, stronger effect = lower value
[5] = locus YLR113W, strain HOG1, stronger effect = lower value
[6] = locus YNL183C, strain NPR1, stronger effect = lower value
[7] = locus YOR231W, strain MKK1, stronger effect = lower value
[8] = locus YPL256C, strain CLN2, stronger effect = lower value

Measured: normalized growth

COc1cc2oc3cc(OC)c(OC)c(CC=C(C)C)c3c(=O)c2c(O)c1CC=C(C)C
inactive: [1] 0.981 | [2] 0.988 | [3] 0.971 | [4] 0.934 | [5] 0.958 | [6] 0.919 | [7] 0.981 | [8] 0.992

Cc1c(O)cc(O)c2c(=O)c(-c3ccc(O)cc3)coc12
inactive: locus YBR021W, strain FUR4, stronger effect = lower value 1.01 | locus YBR229C, strain ROT2, stronger effect = lower value 1 | locus YCL029C, strain bik1, stronger effect = lower value 1.02 | locus YDL035C, strain GPR1, stronger effect = lower value 1.01 | locus YDL074C, strain BRE1, stronger effect = lower value 1.01 | locus YDL101C, strain DUN1, stronger effect = lower value 1.01 | locus YDL185W, strain tfp1, stronger effect = lower value 1.01 | locus YDL192W, strain arf1, stronger effect = lower value 1.02 | locus YDR101C, strain arx1, stronger effect = lower value 1 | locus YDR150W, strain NUM1, stronger effect = lower value 0.997 | locus YDR162C, strain NBP2, stronger effect = lower value 1 | locus YDR318W, strain mcm21, stronger effect = lower value 1 | locus YDR388W, stronger effect = lower value 1.01 | locus YDR502C, strain sam2, stronger effect = lower value 1.01 | locus YEL061C, strain CIN8, stronger effect = lower value 0.993 | locus YER110C, stronger effect = lower value 1.02 | locus YER155C, strain BEM2, stronger effect = lower value 1.01 | locus YER167W, strain BCK2, stronger effect = lower value 1 | locus YGL078C, strain dbp3, stronger effect = lower value 1.01 | locus YGL086W, strain mad1, stronger effect = lower value 1.02 | locus YGL248W, strain PDE1, stronger effect = lower value 1 | locus YGR078C, strain PAC10, stronger effect = lower value 0.978 | locus YGR135W, strain pre9, stronger effect = lower value 1.03 | locus YGR229C, strain SMI1, stronger effect = lower value 0.987 | locus YGR252W, strain gcn5, stronger effect = lower value 0.983 | [1] 1 | locus YHR079C, strain IRE1 (second series), stronger effect = lower value 1 | locus YHR094C, strain hxt1, stronger effect = lower value 1 | locus YHR129C, strain ARP1, stronger effect = lower value 1 | locus YHR200W, strain rpn10, stronger effect = lower value 1.01 | locus YIL066C, strain RNR3, stronger effect = lower value 0.995 | locus YIL073C, strain SPO22, stronger effect = lower value 1.07 | locus YIL125W, strain kgd1, stronger effect = lower value 0.996 | locus YIR030C, strain dcg1, stronger effect = lower value 1.01 | [3] 0.998 | locus YJL134W, strain LCB3, stronger effect = lower value 1 | locus YJL168C, strain set2, stronger effect = lower value 1 | locus YJL187C, strain SWE1 (second series), stronger effect = lower value 0.991 | locus YJR043C, strain POL32, stronger effect = lower value 0.997 | locus YJR075W, strain HOC1, stronger effect = lower value 0.99 | locus YKL009W, strain mrt4, stronger effect = lower value 0.99 | locus YKL068W, stronger effect = lower value 1 | locus YKL085W, strain MDH1 (second series), stronger effect = lower value 0.994 | locus YKL085W, strain MDH1, stronger effect = lower value 0.994 | locus YKL190W, strain CNB1, stronger effect = lower value 0.986 | locus YKR001C, strain vps1, stronger effect = lower value 0.992 | locus YLR039C, strain RIC1, stronger effect = lower value 1.18 | locus YLR058C, strain SHM2, stronger effect = lower value 0.993 | locus YLR102C, strain apc9, stronger effect = lower value 1.01 | locus YLR262C, strain YPT6, stronger effect = lower value 1.21 | locus YLR268W, strain sec22, stronger effect = lower value 1.01 | locus YLR330W, strain CHS5, stronger effect = lower value 1.01 | locus YLR342W, strain FKS1 (second series), stronger effect = lower value 1.02 | locus YLR371W, strain rom2, stronger effect = lower value 1.01 | locus YLR418C, strain cdc73, stronger effect = lower value 0.95 | locus YML016C, strain PPZ1, stronger effect = lower value 1.01 | locus YML032C, strain rad52, stronger effect = lower value 0.995 | locus YML124C, strain tub3, stronger effect = lower value 1.02 | locus YMR078C, strain ctf18, stronger effect = lower value 1.01 | locus YMR223W, strain ubp8, stronger effect = lower value 1.01 | locus YMR263W, strain SAP30, stronger effect = lower value 0.989 | locus YMR307W, strain GAS1, stronger effect = lower value 0.993 | locus YNL067W, strain RPL9B, stronger effect = lower value 0.986 | locus YNL153C, strain GIM3, stronger effect = lower value 0.979 | locus YNL233W, strain BNI4, stronger effect = lower value 0.979 | locus YNL250W, strain rad50, stronger effect = lower value 1.01 | locus YNL271C, strain bni1, stronger effect = lower value 1.02 | locus YNL298W, strain CLA4, stronger effect = lower value 1.01 | locus YNL307C, strain MCK1, stronger effect = lower value 1.01 | locus YNR052C, strain pop2, stronger effect = lower value 1.01 | locus YOL012C, strain htz1 1.03 | locus YOL147C, strain pex11, stronger effect = lower value 0.998 | locus YOR061W, strain CKA2, stronger effect = lower value 1 | locus YOR069W, strain VPS5, stronger effect = lower value 1.01 | locus YOR136W, strain idh2, stronger effect = lower value 0.999 | locus YOR144C, strain elg1, stronger effect = lower value 1 | locus YOR184W, strain ser1, stronger effect = lower value 0.988 | locus YOR316C, strain cot1, stronger effect = lower value 1.02 | locus YPL055C, strain LGE1, stronger effect = lower value 0.944 | locus YPR119W, strain clb2, stronger effect = lower value 1 | locus YPR141C, strain kar3, stronger effect = lower value 1.02 | locus YPR163C, strain tif3, stronger effect = lower value 1 | locus YPR167C, strain met16, stronger effect = lower value 1.03 | strain wtn01, stronger effect = lower value 1.01

COc1cc2oc3cc(OC)c(OC)c(CC=C(C)C)c3c(=O)c2c(OC)c1CC=C(C)C
inactive: [1] 0.934 | [2] 0.927 | [3] 0.918 | [4] 0.885 | [5] 0.895 | [6] 0.862 | [7] 0.905 | [8] 0.955
